Only some compounds are listed: those with a hit (about 8.8% of all), similar ones and a draw of the others.
HT1080 IDH1KD tx = HT-1080 IDH1 knockdown cell toxicity (counter line); Potency, µM (doses to about 46.1 µM), without a hit: at the top dose activity, negative = toxicity, usual class: cytotoxic; hit rate 2% among 360,000; HT-1080 IDH1 knockdown viability, ATP luminescence, 48 h;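 note: potency is the fitted concentration of half-maximal effect; 0% = DMSO wells and -100% = cell-free medium wells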
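CellTiter-Glo luminescence after 48 h compound exposure at 37 degrees C of IDH1-knockdown HT-1080 cells in 5% FBS RPMI. %Activity scaled between DMSO wells and cell-free media wells, with curves fitted and assigned curve classes.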
IL-1B inflam inh = blocks inflammasome-driven IL-1 beta release; THP-1 LPS/ATP IL-1B secretion, AlphaLISA, 16 h; active compounds read low; activity change, % at 57.5 µM; hit rate 4.7% among 360,000; AID 743279; in the data active = activity change below about -50%; inconclusive = mostly about -30% to -49%
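THP-1 cells pretreated 1 hr with compounds (up to 57.5 uM final), then stimulated with LPS (250 ng/mL final) plus ATP (1.25 mM final); secreted IL-1B measured by AlphaLISA after 16 hr, decreased signal indicating inhibition.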
KB-V1 MDR tox = KB-V1 MDR subline cytotoxicity | KB-V1 MDR cells viability, CellTiter-Glo, 72 h | Potency, µM (titrated, usually from 46.1 µM), hits mostly cytotoxic | hit rate 3.4% among 400,000 | AID 1347076; note: potency is the fitted concentration of half-maximal effect; nearly all actives have a fitted effect of over 60% in size
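Drug-selected KB-V1 cells, grown in DMEM lacking phenol red with 10% FBS, receive compound titrations; after three days at 37 degrees C, surviving cell ATP is quantified by CellTiter-Glo luminescence and responses normalized and curve-fitted.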
KB-3-1 tox = kills parental KB-3-1 adenocarcinoma cells. KB-3-1 viability, CellTiter-Glo ATP luminescence, 72 h. Potency, µM (titrated, usually from 46.1 µM), actives largely listed as cytotoxic. hit rate 1.4% among 400,000. AID 1347075; note: potency is the fitted concentration of half-maximal effect; nearly all actives have a fitted effect of over 60% in size
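Using CellTiter-Glo luminescence, growth of non-resistant KB-3-1 adenocarcinoma cells is assessed 72 h after pin-tool compound addition at 37 °C. Normalized responses across the concentration series yield fitted curves.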
HT1080NT lethal = kills 2HG-producing HT-1080-NT fibrosarcoma cells | HT-1080-NT fibrosarcoma viability, CellTiter-Glo ATP luminescence, 48 h | Potency, µM (series often up to 46.1 µM), for inactives: at the top dose activity, negative = less viability, actives largely listed as cytotoxic | hit rate 1.6% among 360,000;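 note: NT is the 2HG producing partner of a matched IDH1 knockdown line; potency is the fitted concentration of half-maximal effect; 0% = DMSO-treated cells and -100% = media-only wells without cells; nearly all actives have a fitted effect of over 55% in size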
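Luminescent CellTiter-Glo readout after 48 hours of compound exposure at 37 degrees C defined viability of HT-1080-NT cells. Activity was normalized to DMSO wells and cell-free media wells; concentration-response curves were fitted and assigned curve classes.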
The depositor's hits bear a star; i = inactive; ? = inconclusive; · = no result given; [ ] = dose if it differs, or a comment. Unless noted, calls come from the whole dose curve; as a rule, active = well fitted curve in the direction sought with a large enough effect; inconclusive = small, poorly fitted or top-dose-only effect, or another doubt; inactive = no such curve, though single readings can be large; an effect the other way counts as inactive or inconclusive. Unless noted, % is set by controls: 0 for no effect and ±100 for the full control effect.

SMILES	HT1080 IDH1KD tx	IL-1B inflam inh	KB-V1 MDR tox	KB-3-1 tox	HT1080NT lethal
CCCC(=O)NC(c1ccccc1OC)c1ccc2cccnc2c1O (configuration not stated)	?	140.0	?	?	?
O=c1cc(-c2ccccc2[N+](=O)[O-])oc2ccccc12	11.6µM*	42.8	14.6µM*	i	?
CCCC1(c2ccccc2)NC(=O)N(CC(=O)Nc2sc(-c3ccccc3)cc2C(=O)OCC)C1=O (configuration not stated)	11.6µM*	27.1	?	?	16.4µM*
O=C1ON=C(c2ccccc2)/C1=C\c1ccco1	11.8%	5.3	i	i	10.0%
CC(OC(=O)/C=C/c1ccco1)C(=O)Nc1cccc([N+](=O)[O-])c1 (configuration not stated)	1.7%	17.7	18.4µM*	?	3.7%
CCn1cc(C(=O)N2CCN(c3cccc(C(F)(F)F)c3)CC2)c2cc(OC)c(OC)cc2c1=O	·	·	i	i	·
CCOC(=O)c1cnc(-n2nc(C)cc2C)nc1NCCc1ccccc1	5.0%	18.2	0.731µM*	i	10.8%
NC(=O)c1cccc(-c2cnc(N)c(C(=O)c3cccnc3)n2)c1	-25.2%	-95.0*	i	?	-19.5%
COc1ccc(CNc2nc(-c3ccccc3)nn2S(=O)(=O)c2ccccc2)cc1	·	·	i	i	·
CCOc1ccccc1CNC(=O)CCCn1nc(C)c2sc3ccccc3c2c1=O	·	·	i	i	·
COC(=O)c1ccccc1NC1CC(=O)N(c2c(C)cccc2C)C1=O (configuration not stated)	1.6%	-0.8	i	i	-14.0%
S=c1nc[nH]c2c1ncn2C1CCCO1 (configuration not stated)	8.2µM*	4.3	?	4.11µM*	4.61µM*
C[C@H](CO)N1C[C@H](C)[C@@H](CN(C)S(=O)(=O)c2ccc(F)cc2)Oc2c(NC(=O)NC3CCCCC3)cccc2C1=O	2.2%	-56.2*	i	i	1.3%
Cc1ccc(CN(C)C(=O)c2ccccc2NC(=O)c2ccccc2)o1	1.6%	0.0	i	?	1.6%
S=c1[nH]ncn2c1cc1oc3ccccc3c12	26.2%	-15.8	i	i	18.8%
COc1cc(OC)cc(Oc2ccc(S(=O)(=O)N3CCCCC3)cc2[N+](=O)[O-])c1	-24.5%	-98.8*	i	i	-19.3%
COC(=O)Nc1nc2ccc(-c3n[nH]c(=O)c4ccccc34)cc2[nH]1	?	60.0	i	14.6µM*	-4.9%
CCCN(CCC)Cc1c(C(=O)N/N=C/C(C)=C\c2ccccc2)nnn1-c1nonc1N	?	-68.1*	i	i	-19.1%
CCOC(=O)C1CCCN(C(=O)c2ccc3c(=O)n(CCOC)c(=S)[nH]c3c2)C1 (configuration not stated)	-6.5%	0.0	23.1µM*	i	-10.0%
Cc1ccc(C(=O)CSc2nc(O)cc(=O)[nH]2)cc1C	-25.1%	3.2	i	i	-24.4%
CCN(CC)CCn1c2c(c(SCC(=O)Nc3cc(C)cc(C)c3)nc1=O)CCC2	0.5%	-3.9	i	i	9.5%
C=CCc1c(C)nc(-c2ccccc2)nc1Nc1ccccc1O	16.4µM*	-28.4	i	i	?
CCn1c(=O)c2cc(C(=O)NCCC(C)C)sc2c2ccccc21	0.3%	?	i	i	9.4%
CCN1/C(=C/C=C/c2sc3ccccc3[n+]2CC)Sc2ccccc21	1.46µM*	-104.8*	?	16.4µM*	1.64µM*
CN(c1cccc(F)c1)c1cc2c(c3c1ccn3C)C1CCC2O1 (configuration not stated)	-21.5%	0.0	i	i	-18.7%
SMILES	HT1080 IDH1KD tx	IL-1B inflam inh	KB-V1 MDR tox	KB-3-1 tox	HT1080NT lethal
COc1ccc(NS(=O)(=O)c2ccccc2C(=O)O)cc1	·	·	i	?	·
COc1cc(-c2cc3nc(NCCc4ccncc4)ccn3n2)cc(OC)c1OC	-21.5%	-58.0*	i	i	-1.6%
Cc1cc(/C=C/c2nc3ccccc3s2)ccc1N(C)C	·	·	i	i	·
Nc1ccccc1Nc1cc(-c2ccccc2)nn1-c1ccccc1	-12.2%	-8.9	i	i	-5.2%
Cc1ccc2c(C)c(C(=O)N3CCN(Cc4ccc5c(c4)OCO5)CC3)oc2c1C	-27.4%	-77.5*	?	?	-11.3%
Cc1ccc(N(C(=O)c2snc(C(N)=O)c2N)C(C(=O)NCc2ccccc2)c2ccncc2)c(C)c1 (configuration not stated)	-21.1%	-51.0*	i	?	-28.8%
CCCCN(CC)CCNC(=O)c1cc2c(=O)n(C)c3ccccc3c2s1	?	-86.2*	?	i	?
Cc1ccc(NS(=O)(=O)c2c(C)[nH]c(C)c2C(=O)N2CCCCC2)c(Br)c1	1.6%	-15.6	i	i	-1.8%
OCC1(Cc2cccc(F)c2)CCN(Cc2cccc3nccnc23)CC1	-22.4%	?	?	?	-15.5%
Cc1cc(N2CCOCC2)nc2ccc(NC(=O)CCC(=O)N3CCCCC3)cc12	3.0%	-5.2	i	i	1.0%
CCOC(=O)C1CCCN(Cc2cn3c(-c4cccc(Br)c4)nnc3s2)C1 (configuration not stated)	·	·	i	i	·
Cc1ccc(-n2c(C)cc(C(=O)COC(=O)c3ccc[nH]c3=O)c2C)cc1	-1.9%	0.0	18.4µM*	i	-3.3%
CCS(=O)(=O)Nc1ccc(C(=O)c2ccccc2)cc1	-4.6%	-52.0*	i	i	-2.6%
COc1ccc(-n2nc3c(N4CCC(C(=O)NCCc5ccccc5)CC4)nnc(C)c3c2C)cc1	·	·	?	i	·
COc1ccc(C(NC(C)=O)c2ccc3cccnc3c2O)cc1OC (configuration not stated)	·	·	i	?	·
COCC(C)n1c(SCC(=O)Nc2sccc2C(N)=O)nc2ccccc2c1=O (configuration not stated)	-1.4%	-4.3	i	i	-11.7%
Cc1ccc(NC(=S)NCC23C=CC(O2)C2C(=O)N(c4ccc(C)cc4)C(=O)C23)cc1 (configuration not stated)	6.6%	4.6	13µM*	i	0.0%
CN1CCN(C(=O)CCN2C(=O)/C(=C\c3ccc(Cl)cc3Cl)SC2=S)CC1	?	-84.6*	i	i	?
Cc1ccc(S(=O)(=O)N2CCOCC2)cc1C(=O)OCC(=O)N1CCCCC1	0.7%	-1.1	18.4µM*	i	-6.4%

Screens deposited in PubChem by National Center for Advancing Translational Sciences (NCATS).
